# In the library only some 21% were active in any assay of this set; here they are far more common.
# Pf growth 48h: P. falciparum growth inhibition at 48 hours (one generation); P. falciparum luciferase growth in erythrocytes, 48 h; Potency, µM (doses to about 28.7 µM), inactives show top-dose activity change, negative = inhibition, hits mostly inhibitors; 5.9% of 310,000 active; AID 504832; further: potency means the concentration at half of the fitted maximal effect; on the % scale 0 is the no-effect control and ±100 the full control effect
#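 Luciferase-expressing parasites in RBCs, 2% Hct / 0.1% parasitemia final; RPMI 1640 + 0.5% Albumax; 37 C, 5% CO2, one generation; luminescence read-out, lower signal = inhibition.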
# AMA1 RON2 block: disrupts binding of P. falciparum AMA1 to RON2; AlphaScreen AMA1-biotinylated RON2 peptide binding; Potency, µM (highest dose often 58.2 µM), for the others: at the highest dose activity change, negative = inhibition, hits mostly inhibitors; 0.2% of 360,000 active; AID 720542;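 further: potency means the concentration at half of the fitted maximal effect; 0% = vehicle wells and -100% = peptide control; nearly all actives have a fitted effect of over 45% in size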
#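 AMA1 (3D7) with his tag at 25 nM final met compounds first, then biotinylated RON2 peptide at 25 nM; detection used donor plus acceptor beads, 10 µg/mL apiece, read by AlphaScreen after 30 min at room temperature.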
# CHX counter: counter-screen for Shiga toxin inhibitors: cycloheximide protein synthesis inhibition; cell reporter, cycloheximide protein synthesis inhibition counterscreen; max response, %; 12% of 300,000 active; in the data active means max response mostly above about 13%, no sharp cut-off; inactive means mostly below about 14%; further: read at 38.3 µM for the half of the compounds with a filed dose; 0% is about no effect
# Pf growth 96h: P. falciparum growth inhibition at 96 hour, primary screen for plastid delayed-death inhibitors. Potency, µM (top dose mostly 28.7 µM), without a hit: at the highest dose activity change, negative = inhibition, hits mostly inhibitors. P. falciparum luciferase reporter growth, 96 h. AID 504834. 6.9% of 320,000 active; further: potency means the concentration at half of the fitted maximal effect; on the % scale 0 is the no-effect control and ±100 the full control effect
#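 Delayed-death screen, second-generation endpoint: infected erythrocytes, 2% hematocrit, 0.05% parasitemia final; 96 hours at 37 C, 5% CO2; luciferase detection reagent; luminescence decrease equals reduced growth.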
# Shiga toxin inh: inhibitors of Shiga toxin in Vero cells; Vero cells, Shiga toxin protein synthesis inhibition reporter; inhibition, % at 38.7 µM; 9.2% of 290,000 active; AID 2315; in the data active means inhibition mostly above about 28%, no sharp cut-off; inactive means mostly below about 43%; further: 0% is about no effect
# HCV inh: inhibitors of hepatitis C virus infection; Huh7.5.1 HCVcc-Cre infection, luciferase reporter, 44 h; Potency, µM (series often up to 41.8 µM), without a hit: at the highest dose activity change, negative = inhibition, most hits filed as inhibitors; 3.4% of 340,000 active; AID 651820; further: potency means the concentration at half of the fitted maximal effect; on the % scale 0 is the no-effect control and ±100 the full control effect
#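 A cell-based infection assay in which seeded cells (1,000 per well) receive test compound after 4 h, are inoculated with HCVcc-Cre at approximately 0.5 moi, and are incubated 44 h before luminescence detection.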
# * hit, by the source's call; ? = inconclusive; nt = no result given; [ ] = dose if it differs, or a comment. Unless noted, the call rests on the fitted dose curve; in most records, active means well fitted curve in the direction sought with a large enough effect; inconclusive means small, poorly fitted or top-dose-only effect, or another doubt; inactive means no such curve, though single readings can be large; an effect the other way counts as inactive or inconclusive.
SMILES,Pf growth 48h,AMA1 RON2 block,CHX counter,Pf growth 96h,Shiga toxin inh,HCV inh
C/C(=N\NC(=S)NCc1ccccc1)c1ccc(Br)cc1,?,12.0%,1.7,?,25.2,?
CCN(CC)CCN(C(=O)c1ccc2c(c1)CCCC2)c1nc2ccc(C)cc2s1,13.1µM*,-13.3%,19.8*,?,31.6,?
Cc1ccc(NS(=O)(=O)c2cccc(C(=O)NCC(c3ccco3)N3CCCC3)c2)cc1 (centres undefined),13.1µM*,20.5%,nt,?,nt,?
CC(=O)N=c1scc(-c2ccccc2)n1-c1cccc(O)c1,-19.1%,6.2%,1.2,-3.0%,-6.0,?
Cc1ccnc(NC(=O)CCNC(=O)c2ccccc2Cl)c1,137.2%,-7.0%,35.5*,58.3%,123.6*,9.8%
COc1ccc(-n2nc(C(=O)NCC(=O)NCc3cccc(F)c3)c3ccccc3c2=O)cc1Cl,-24.1%,-19.4%,-1.4,-0.1%,1.4,?
O=C(NCCc1ccc(Cl)cc1)c1ccc2c(c1)OCCO2,104.0%,8.1%,41.8*,3.6%,nt,10.8%
COc1ccc(C(=O)Nn2c(SCc3ccc([N+](=O)[O-])cc3)nc3ccccc3c2=O)cc1,361.3%,-2.2%,25.4*,?,82.1*,-12.4%
CCCCOc1ccc(CN2CCC(O)CC2)cc1,57.3%,-6.3%,36.5*,159.0%,90.8*,-2.5%
O=C(CSc1nnc(-c2ccc(Cl)s2)o1)N1CCc2ccccc21,11.7%,nt,-2.0,nt,2.1,nt
CCN(CC(=O)NC(C)(C)C)Cc1nc2c(Br)cc(Br)cc2c(=O)[nH]1,11.7µM*,76.7%,-2.9,9.28µM*,-7.9,?
COc1ccc(CCn2c(=N)c(S(=O)(=O)c3ccc(C)cc3)cc3c(=O)n4ccccc4nc32)cc1,5.22µM*,16.0%,-1.8,3.7µM*,-6.8,-29.7%
CC1CCN(Cc2cc(=O)oc3ccc4ccccc4c23)CC1,7.38µM*,0.4%,1.4,8.28µM*,-2.5,-19.9%
O=C1CN(C(=O)c2ccccc2F)C(c2ccccc2)c2cc(Cl)ccc2N1 (centres undefined),-33.0%,3.2%,11.8,0.0%,-1.5,-1.0%
Cc1ccc(N=C2NC(=O)S/C2=C\c2ccco2)cc1,?,-11.7%,18.3*,?,49.2*,?
CCCCN1C(=O)C(=O)N(CC(=O)c2cc(C)n(-c3cc(C)on3)c2C)C1=O,10.4µM*,-4.4%,nt,?,nt,20.1%
O=[N+]([O-])c1cc(S(=O)(=O)C(F)(F)F)ccc1Sc1nc2ccccc2[nH]1,14.7µM*,?,-1.5,nt,-22.3,?
CCCCn1c(N)c(N(CCOC)C(=O)CSc2nc3ccc(C)cc3[nH]2)c(=O)[nH]c1=O,?,-8.9%,-3.4,9.28µM*,-2.9,15.2%
C[C@@H]1CN([C@H](C)CO)C(=O)CCCn2cc(nn2)CO[C@H]1CN(C)S(=O)(=O)c1cccc(C#N)c1,nt,-6.9%,nt,nt,nt,nt
Cc1ccc(NC(=O)CC2OC(=O)c3ccccc32)cc1S(=O)(=O)N1CCCCCC1 (centres undefined),8.28µM*,-3.3%,nt,?,nt,?
O=C(NC(=S)Nc1ccc(S(=O)(=O)N2CCCCC2)cc1)c1ccc(Cl)cc1,nt,-0.2%,0.3,-30.9%,28.3,16.2%
CC(=O)Nc1ccc(N/C=C/C(=O)c2ccccc2)cc1,144.4%,-9.1%,37.4*,2.0%,53.3*,12.2%
CCOc1nc(SCCOc2ccccc2)nc(N(C)C)n1,-25.3%,12.0%,7.0,13.2%,-3.7,11.2µM*
O=S(=O)(NCc1cn2ccsc2n1)c1ccc(Oc2ccccc2)cc1,1.2%,-7.3%,-2.6,nt,-11.1,7.94µM*
Cc1cccc(N2CC(O)(c3cccs3)[N+]3=C2CCCC3)c1 (centres undefined),1.1%,4.3%,-2.6,-71.7%,-4.6,-2.7%
SMILES,Pf growth 48h,AMA1 RON2 block,CHX counter,Pf growth 96h,Shiga toxin inh,HCV inh
COc1ccc(-n2c(SCC(=O)C(C)(C)C)nc3c(sc(=S)n3-c3ccccc3)c2=O)c(OC)c1,2.08µM*,2.9%,3.8,0.0%,-4.6,?
O=C(Nc1cccc(F)c1)Nc1cccc(Cl)c1,?,13.3%,27.6*,?,nt,?
c1ccc(CCNc2nc(-c3ccncc3)cs2)cc1,86.9%,1.4%,29.0*,32.6%,51.9,?
O=C(O)C1CCN(S(=O)(=O)c2ccc(N3CCC(O)CC3)c([N+](=O)[O-])c2)CC1,?,6.8%,-5.5,9.28µM*,-18.3,14.0%
C=CCNC(=O)C1COc2ccccc2O1 (centres undefined),34.3%,8.5%,-2.0,54.3%,-3.8,14.3%
CCOC(=O)C(CCCOc1ccccc1C)C(=O)OCC,-21.7%,52.3%,3.8,9.28µM*,-6.3,?
CCC(=O)Nc1ccc(NC(=O)CSc2nnnn2Cc2ccccc2)cc1C,28.4%,-0.8%,-1.4,2.4%,-8.4,-20.2%
COc1ccc(CCNC(=O)CCS(=O)(=O)Cc2ccccc2C)cc1OC,2.4%[0.00184 µM],4.3%,-2.8,31.1%,30.8,-2.2%
CC(=NCCN1CCCCC1)c1c(O)[nH]c(=O)[nH]c1=O,8.4%,27.3%,20.5,nt,87.1*,16.6%
CC(NC(=O)CSc1ncn[nH]1)c1ccc(Cl)cc1Cl (centres undefined),-3.7%,3.6%,-2.8,-2.0%,-8.2,18.0%
CCOc1ccc(CN2CCN(Cc3cccn3-c3ncccn3)CC2CCO)cc1 (centres undefined),?,-11.6%,8.3,-39.7%,-1.5,-22.9%
O=C(NCCc1ccccc1)C(=O)c1cn(CC(=O)N2CCCC2)c2ccccc12,-7.6%,-2.5%,19.2*,-7.7%,6.2,nt
CCN(CC)CC(=O)Nc1cccc2c1C(=O)c1ccccc1C2=O,19.0%,-6.8%,1.2,-21.6%,-9.1,-23.4%
N#CCc1ccc(NC(=O)Nc2cccc(Cl)c2)cc1,?,-9.9%,32.0*,0.0%,70.7,-67.1%
Cc1sc(NC(=O)c2ccco2)c(C(c2cccnc2)N2CCCC2)c1C (centres undefined),11.7µM*,-4.3%,17.8,10.4µM*,15.3,12.6µM*
O=C1OC(O)c2cccc3cccc1c23 (centres undefined),nt,-4.2%,nt,nt,nt,nt
O=C(N=C1SC2CS(=O)(=O)CC2N1c1ccccc1Cl)C1CCCO1 (centres undefined),-3.0%,-0.9%,-2.0,31.9%,-4.2,4.7%
CN(C)c1ccc(-n2cccc2/C=C/[N+](=O)[O-])cc1,?,7.08µM*,-6.4,0.5%,-15.0,10µM*
CSc1ccc(S(=O)(=O)N2CCC(C(=O)NC3CC3)CC2)cc1,4.15µM*,10.8%,-5.3,-8.8%,2.8,6.5%
CCOc1ccc2nc(NC(=O)C3CCCO3)sc2c1 (centres undefined),-16.4%,-4.3%,0.9,24.4%,23.6,-0.7%
COc1ccccc1C/C(N)=N/OC(=O)c1ccc(C)c([N+](=O)[O-])c1,?,-12.1%,-3.7,?,5.4,?
CCN(C(=S)NC(=O)C1CC1)c1ccccc1,1.2%,16.0%,-3.2,50.1%,-16.1,13.6%
